PubChem BioAssay (Tox21)
Records with an inconclusive call do not appear. Active and inactive are the calls of the source. Unless noted, the call rests on the fitted dose curve; in most records, active means well fitted curve in the direction sought with a large enough effect in the repeat runs; inconclusive means weak or mixed curves; inactive means flat fitted curve, though single readings scatter.

Assays:
[1] = qHTS assay to test for compound auto fluorescence at 535 nm (green) in HEK293 cells (AID 720680)
[2] = qHTS assay to test for compound auto fluorescence at 535 nm (green) in HEK293 cell free culture (AID 720682)
Summary of the method: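 Green-label autofluorescence (485 nm excitation, 535 nm emission) measured on compound added to cell-free culture medium (DMEM, 10% FBS). Output is expressed relative to fluorescein.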

[3] = qHTS assay to test for compound auto fluorescence at 590 nm (red) in HEK293 cell free culture (AID 720683)
Summary of the method: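 Cell-free wells of DMEM with 10% FBS received compound, and intrinsic fluorescence was read at excitation/emission 540/590 nm. Values expressed as equivalence to Rose Bengal sodium.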

[4] = qHTS assay to test for compound auto fluorescence at 590 nm (red) in HepG2 cell free culture (AID 720684)
Summary of the method: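 Auto fluorescence equivalency versus Rose Bengal sodium, red channel Ex/Em 540/590 nm; compounds in cell-free MEM/10% FBS; DMSO vehicle control.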

[5] = qHTS assay to test for compound auto fluorescence at 460 nm (blue) in HepG2 cell free culture (AID 720685)
Summary of the method: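 Cell-free plates of MEM plus 10% FBS received 23 nL compound or DMSO vehicle; blue-channel (405/460 nm) intensity scored against triamterene as reference fluorophore.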

[6] = qHTS assay to test for compound auto fluorescence at 535 nm (green) in HepG2 cell free culture (AID 720686)
[7] = qHTS assay to test for compound auto fluorescence at 460 nm (blue) in HepG2 cells (AID 720687)
Summary of the method: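 HepG2 cells in MEM with 10% FBS, attached overnight at 37 C, were exposed to compound or DMSO for 1 hr at 37 C, 5% CO2. Blue fluorescence was read at 405/460 nm, with triamterene as reference fluorophore.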

[8] = target: Glucocorticoid receptor (Homo sapiens) (UniProt P04150); test: qHTS assay to identify small molecule agonists of the glucocorticoid receptor (GR) signaling pathway (AID 720691; active means well fitted activation curve with a large enough effect in the signal ratio in the repeat runs, not every such curve was filed as active; the % refers to the signal ratio)
Summary of the method: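 Measures GR pathway activation through a GRE-beta-lactamase reporter stably integrated in HeLa cells, with 18 h compound treatment at 37 C and fluorescence detection using a FRET substrate.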

[9] = target: Glucocorticoid receptor (Homo sapiens) (UniProt P04150); test: qHTS assay to identify small molecule antagonists of the glucocorticoid receptor (GR) signaling pathway (AID 720692; active means well fitted inhibition curve with a large enough effect in the signal ratio in the repeat runs, not every such curve was filed as active; the % refers to the signal ratio)
Summary of the method: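 Tox21 10K library screened in concentration-response for blockade of dexamethasone (5 nM final)-induced GRE-bla reporter activity in HeLa cells; 18 h treatment, fluorescence read.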

Measured: Potency

Glucocorticoid receptor (Homo sapiens), sequence (P04150 whole entry, looked up): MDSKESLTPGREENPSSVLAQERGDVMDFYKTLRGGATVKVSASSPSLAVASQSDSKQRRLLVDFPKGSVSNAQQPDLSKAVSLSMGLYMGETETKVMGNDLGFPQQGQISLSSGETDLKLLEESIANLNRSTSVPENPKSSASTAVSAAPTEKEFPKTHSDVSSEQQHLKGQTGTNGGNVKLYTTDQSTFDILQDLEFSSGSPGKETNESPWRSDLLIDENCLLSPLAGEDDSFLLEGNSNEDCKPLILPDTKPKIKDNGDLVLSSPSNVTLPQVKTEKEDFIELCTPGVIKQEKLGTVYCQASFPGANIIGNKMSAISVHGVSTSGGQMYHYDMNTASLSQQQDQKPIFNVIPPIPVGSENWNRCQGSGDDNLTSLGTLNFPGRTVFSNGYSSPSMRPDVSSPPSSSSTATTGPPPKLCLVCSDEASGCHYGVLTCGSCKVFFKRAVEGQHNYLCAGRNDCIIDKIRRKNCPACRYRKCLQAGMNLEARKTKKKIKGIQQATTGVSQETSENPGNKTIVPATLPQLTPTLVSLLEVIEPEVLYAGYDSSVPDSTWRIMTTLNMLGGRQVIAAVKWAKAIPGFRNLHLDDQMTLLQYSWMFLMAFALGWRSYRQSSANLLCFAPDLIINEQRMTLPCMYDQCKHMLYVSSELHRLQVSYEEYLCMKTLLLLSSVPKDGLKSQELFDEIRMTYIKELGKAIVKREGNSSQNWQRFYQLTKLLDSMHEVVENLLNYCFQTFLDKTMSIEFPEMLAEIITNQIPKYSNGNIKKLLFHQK

CC(C1CC1)C(O)(Cn1cncn1)c1ccc(Cl)cc1 (stereo not given)
inactive: [1] | [2] | [3] | [4] | [5] | [6] | [7]

COC(=O)c1ccccc1S(=O)(=O)NC(=O)Nc1nc(C)cc(C)n1
inactive: [1] | [2] | [3] | [4] | [5] | [7] | [8] | [9]

CCCCCCBr
inactive: [1] | [2] | [3] | [5] | [7]

O=S(=O)(O)C(F)(F)C(F)(F)C(F)(F)C(F)(F)C(F)(F)C(F)(F)F
inactive: [1] | [2] | [3] | [4] | [5] | [7] | [9]

COP(N)(=S)Oc1ccccc1C(=O)OC(C)C (stereo not given)
inactive: [1] | [2] | [3] | [4] | [5] | [7] | [8] | [9]

Cc1ncc(CNC(=O)N(CCCl)N=O)c(N)n1
inactive: [1] | [2] | [3] | [4] | [5] | [6] | [7] | [8] | [9]

O=C1CN=C(c2ccccc2)c2cc([N+](=O)[O-])ccc2N1
inactive: [1] | [2] | [3] | [4] | [5] | [7] | [8] | [9]

CCCCOP(=O)(O)OCCCC
inactive: [1] | [2] | [3] | [4] | [5] | [7] | [8] | [9]

CC1(C)CON(Cc2ccccc2Cl)C1=O
inactive: [1] | [2] | [3] | [4] | [5] | [6] | [7]

CC1CCC(=O)O1 (stereo not given)
inactive: [1] | [2] | [3] | [4] | [5] | [6] | [7] | [8] | [9]

CC(Oc1ccc(Oc2ncc(C(F)(F)F)cc2Cl)cc1)C(=O)O (stereo not given)
inactive: [1] | [2] | [3] | [5] | [6] | [7] | [8]

BrCCCCCCBr
inactive: [1] | [2] | [3] | [4] | [5] | [7] | [9]
